According to ChEMBL document CHEMBL1961873, “Compounds: GSK PKIS; Assays: Nanosyn kinase panel” (2012):

Key:
[1] = target: Mitogen-activated protein kinase kinase kinase kinase 4 (Homo sapiens) (UniProt O95819); conditions: at 1 µM;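 further: reported figure is an averaged inhibition value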
[2] = target: Dual specificity mitogen-activated protein kinase kinase 1 (Homo sapiens) (UniProt Q02750); conditions: at 0.1 µM
[3] = target: Dual specificity mitogen-activated protein kinase kinase 1 (Homo sapiens) (UniProt Q02750); conditions: at 1 µM
[4] = target: Misshapen-like kinase 1 (Homo sapiens) (UniProt Q8N4C8); conditions: at 0.1 µM
[5] = target: Misshapen-like kinase 1 (Homo sapiens) (UniProt Q8N4C8); conditions: at 1 µM
[6] = target: T1, Serine/threonine-protein kinase 4 (Homo sapiens) (UniProt Q13043); conditions: at 0.1 µM
T1 sequence (whole entry): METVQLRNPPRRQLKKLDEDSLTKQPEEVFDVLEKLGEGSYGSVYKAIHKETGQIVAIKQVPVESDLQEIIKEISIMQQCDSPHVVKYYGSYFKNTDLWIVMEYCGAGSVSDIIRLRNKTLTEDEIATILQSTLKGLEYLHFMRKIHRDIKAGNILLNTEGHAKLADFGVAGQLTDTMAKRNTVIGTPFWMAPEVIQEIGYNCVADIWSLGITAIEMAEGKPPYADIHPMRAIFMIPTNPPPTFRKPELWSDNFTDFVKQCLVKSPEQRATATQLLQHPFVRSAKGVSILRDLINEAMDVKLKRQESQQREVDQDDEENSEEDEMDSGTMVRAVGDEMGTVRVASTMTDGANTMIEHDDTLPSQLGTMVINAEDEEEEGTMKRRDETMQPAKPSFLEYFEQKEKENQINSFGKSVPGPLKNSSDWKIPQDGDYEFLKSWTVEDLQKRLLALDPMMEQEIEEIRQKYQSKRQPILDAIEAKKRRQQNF

[7] = target: T1, Serine/threonine-protein kinase 4 (Homo sapiens); conditions: at 1 µM
[8] = target: T2, Serine/threonine-protein kinase 3 (Homo sapiens) (UniProt Q13188); conditions: at 0.1 µM
T2 sequence (whole entry): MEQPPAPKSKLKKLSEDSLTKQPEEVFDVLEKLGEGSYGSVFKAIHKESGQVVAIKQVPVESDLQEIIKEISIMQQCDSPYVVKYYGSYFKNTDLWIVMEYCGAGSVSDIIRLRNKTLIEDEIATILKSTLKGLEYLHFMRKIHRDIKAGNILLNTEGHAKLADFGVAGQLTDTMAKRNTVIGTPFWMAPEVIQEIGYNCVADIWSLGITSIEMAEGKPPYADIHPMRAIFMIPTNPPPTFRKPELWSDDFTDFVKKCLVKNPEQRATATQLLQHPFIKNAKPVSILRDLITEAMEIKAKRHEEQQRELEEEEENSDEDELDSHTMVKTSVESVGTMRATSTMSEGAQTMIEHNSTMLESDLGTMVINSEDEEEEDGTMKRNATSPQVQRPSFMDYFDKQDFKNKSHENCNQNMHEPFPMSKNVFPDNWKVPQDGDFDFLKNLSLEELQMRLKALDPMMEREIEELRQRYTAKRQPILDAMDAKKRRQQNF

[9] = target: T2, Serine/threonine-protein kinase 3 (Homo sapiens); conditions: at 1 µM
[10] = target: Serine/threonine-protein kinase 26 (Homo sapiens) (UniProt Q9P289); conditions: at 0.1 µM
Sequence of Serine/threonine-protein kinase 26 (Homo sapiens) (Q9P289 2-416 limits assumed): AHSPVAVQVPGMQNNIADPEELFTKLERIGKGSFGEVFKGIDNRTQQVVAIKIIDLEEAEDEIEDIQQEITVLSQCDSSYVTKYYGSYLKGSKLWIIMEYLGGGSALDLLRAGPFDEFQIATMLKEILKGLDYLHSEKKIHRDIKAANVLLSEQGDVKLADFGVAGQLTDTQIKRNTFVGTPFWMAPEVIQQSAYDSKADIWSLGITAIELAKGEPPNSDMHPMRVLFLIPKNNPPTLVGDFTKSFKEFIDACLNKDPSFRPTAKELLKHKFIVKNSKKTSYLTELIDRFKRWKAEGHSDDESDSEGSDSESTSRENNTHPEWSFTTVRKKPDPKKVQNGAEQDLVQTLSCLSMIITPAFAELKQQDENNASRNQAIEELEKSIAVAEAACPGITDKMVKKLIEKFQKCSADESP

Sequence of Dual specificity mitogen-activated protein kinase kinase 1 (Homo sapiens) (Q02750 whole entry): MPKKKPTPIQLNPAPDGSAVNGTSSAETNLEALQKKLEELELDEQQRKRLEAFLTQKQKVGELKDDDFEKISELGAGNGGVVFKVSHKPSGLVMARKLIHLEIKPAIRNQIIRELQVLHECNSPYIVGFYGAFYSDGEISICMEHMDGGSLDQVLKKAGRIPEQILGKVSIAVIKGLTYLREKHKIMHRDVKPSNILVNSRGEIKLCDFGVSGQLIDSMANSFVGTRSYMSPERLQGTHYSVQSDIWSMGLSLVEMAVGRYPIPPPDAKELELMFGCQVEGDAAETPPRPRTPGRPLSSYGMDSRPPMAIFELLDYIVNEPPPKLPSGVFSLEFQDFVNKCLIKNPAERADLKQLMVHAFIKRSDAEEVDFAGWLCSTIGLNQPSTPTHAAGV
Sequence of Mitogen-activated protein kinase kinase kinase kinase 4 (Homo sapiens) (O95819 2-1239 limits assumed): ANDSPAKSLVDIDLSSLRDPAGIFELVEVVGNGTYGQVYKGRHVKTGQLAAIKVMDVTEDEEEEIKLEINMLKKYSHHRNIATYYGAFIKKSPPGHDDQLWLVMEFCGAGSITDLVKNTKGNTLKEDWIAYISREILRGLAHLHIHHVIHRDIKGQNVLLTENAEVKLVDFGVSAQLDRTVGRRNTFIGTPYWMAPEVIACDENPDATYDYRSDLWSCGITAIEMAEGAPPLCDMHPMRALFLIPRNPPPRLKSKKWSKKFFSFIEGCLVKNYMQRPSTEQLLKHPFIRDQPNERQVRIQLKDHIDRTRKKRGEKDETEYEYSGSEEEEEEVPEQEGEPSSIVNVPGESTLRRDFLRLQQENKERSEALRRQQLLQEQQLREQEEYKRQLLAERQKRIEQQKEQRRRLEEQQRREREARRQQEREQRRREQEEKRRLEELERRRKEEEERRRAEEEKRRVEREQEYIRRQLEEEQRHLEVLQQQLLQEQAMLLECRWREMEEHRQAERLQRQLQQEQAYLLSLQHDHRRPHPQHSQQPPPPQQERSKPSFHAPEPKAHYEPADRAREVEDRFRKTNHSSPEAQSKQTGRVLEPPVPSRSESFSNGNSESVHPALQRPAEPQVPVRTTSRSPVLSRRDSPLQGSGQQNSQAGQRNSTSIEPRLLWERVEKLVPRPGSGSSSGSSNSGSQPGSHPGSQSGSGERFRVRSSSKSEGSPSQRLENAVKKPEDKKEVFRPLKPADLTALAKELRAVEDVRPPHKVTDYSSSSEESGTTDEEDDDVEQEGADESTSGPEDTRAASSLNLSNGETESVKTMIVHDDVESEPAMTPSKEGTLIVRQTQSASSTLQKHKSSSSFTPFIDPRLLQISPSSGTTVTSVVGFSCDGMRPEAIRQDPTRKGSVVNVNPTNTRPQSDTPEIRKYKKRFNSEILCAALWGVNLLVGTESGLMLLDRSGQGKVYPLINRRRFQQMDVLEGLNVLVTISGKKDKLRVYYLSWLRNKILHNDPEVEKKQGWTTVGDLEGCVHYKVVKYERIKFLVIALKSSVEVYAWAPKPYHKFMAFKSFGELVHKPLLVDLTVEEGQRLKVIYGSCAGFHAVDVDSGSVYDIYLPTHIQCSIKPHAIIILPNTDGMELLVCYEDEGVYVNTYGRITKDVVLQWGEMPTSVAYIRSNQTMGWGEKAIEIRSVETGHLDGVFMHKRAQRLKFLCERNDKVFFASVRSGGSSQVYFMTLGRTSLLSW
Sequence of Misshapen-like kinase 1 (Homo sapiens) (Q8N4C8 whole entry, looked up): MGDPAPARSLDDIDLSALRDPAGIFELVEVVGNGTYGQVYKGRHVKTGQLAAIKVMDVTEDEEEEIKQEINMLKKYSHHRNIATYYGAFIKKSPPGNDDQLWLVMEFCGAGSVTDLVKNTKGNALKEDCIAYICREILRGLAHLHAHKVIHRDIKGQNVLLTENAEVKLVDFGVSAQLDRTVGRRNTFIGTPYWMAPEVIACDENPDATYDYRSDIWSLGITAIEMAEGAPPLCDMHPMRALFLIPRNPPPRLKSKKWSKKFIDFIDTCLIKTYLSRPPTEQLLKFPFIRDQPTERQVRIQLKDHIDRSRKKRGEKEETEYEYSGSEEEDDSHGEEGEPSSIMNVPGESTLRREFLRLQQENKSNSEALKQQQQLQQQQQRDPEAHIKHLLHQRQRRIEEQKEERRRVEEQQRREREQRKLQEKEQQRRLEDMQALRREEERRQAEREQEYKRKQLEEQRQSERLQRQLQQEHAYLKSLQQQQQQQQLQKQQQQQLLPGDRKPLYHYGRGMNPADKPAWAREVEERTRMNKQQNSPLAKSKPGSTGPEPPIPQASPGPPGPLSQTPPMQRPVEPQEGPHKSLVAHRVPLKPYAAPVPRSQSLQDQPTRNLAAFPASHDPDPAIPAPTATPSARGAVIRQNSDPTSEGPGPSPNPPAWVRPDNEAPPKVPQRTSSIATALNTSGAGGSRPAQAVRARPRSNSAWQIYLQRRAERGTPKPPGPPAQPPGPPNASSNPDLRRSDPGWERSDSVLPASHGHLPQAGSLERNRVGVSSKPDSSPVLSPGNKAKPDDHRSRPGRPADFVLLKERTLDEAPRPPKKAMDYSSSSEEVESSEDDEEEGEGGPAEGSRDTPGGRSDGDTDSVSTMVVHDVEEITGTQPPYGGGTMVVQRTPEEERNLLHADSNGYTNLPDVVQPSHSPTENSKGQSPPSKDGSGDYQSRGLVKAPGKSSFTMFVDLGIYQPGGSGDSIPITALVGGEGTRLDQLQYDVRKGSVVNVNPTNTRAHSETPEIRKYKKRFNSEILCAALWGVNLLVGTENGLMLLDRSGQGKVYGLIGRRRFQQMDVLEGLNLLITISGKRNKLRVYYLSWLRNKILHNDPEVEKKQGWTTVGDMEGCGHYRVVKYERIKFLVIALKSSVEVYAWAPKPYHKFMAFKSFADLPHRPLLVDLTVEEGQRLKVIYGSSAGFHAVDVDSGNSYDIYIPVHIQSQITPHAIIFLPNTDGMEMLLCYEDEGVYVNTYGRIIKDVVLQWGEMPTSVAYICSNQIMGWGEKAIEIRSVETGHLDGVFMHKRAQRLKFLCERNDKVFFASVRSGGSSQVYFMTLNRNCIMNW

| SMILES | inhibition [1] [%] | inhibition [2] [%] | inhibition [3] [%] | inhibition [4] [%] | inhibition [5] [%] | inhibition [6] [%] | inhibition [7] [%] | inhibition [8] [%] | inhibition [9] [%] | inhibition [10] [%] |
| --- | --- | --- | --- | --- | --- | --- | --- | --- | --- | --- |
| CS(=O)(=O)Nc1ccc(N/C=C2\C(=O)Nc3ccccc32)cc1 | 73 | -3.18 | -0.2 | 11.8 | 63.8 | 6.72 | 51.9 | -0.42 | 24.6 | 0.42 |
| CC1=C(C(=O)Nc2ccc3[nH]ncc3c2)C(c2ccc3ccccc3c2)CC(=O)N1 (stereo not given) | 3.73 | 8.09 | 44.4 | 4.56 | 3.98 | 3.56 | 12.2 | 3.29 | 9.79 | -0.11 |
| Cc1nn(C)c2cc(N(C)c3ccnc(Nc4cccc(S(N)(=O)=O)c4)n3)ccc12 | 84.1 | 3.83 | 4.09 | 44.2 | 83.8 | 1.85 | 3.69 | 1.21 | 3.34 | -0.82 |
| Fc1cccc(COc2ccc(Nc3ncnc4cc(-c5ccc[nH]5)sc34)cc2Cl)c1 | 13.9 | 3.99 | 3.24 | 6.08 | 12.7 | 0.61 | 2.35 | 1.18 | 3.32 | -0.07 |
| CNC(=O)c1cncc(/C=C/c2c(Cl)cccc2Cl)c1 | 23 | 1.66 | 1.76 | 7.96 | 19.3 | 3.04 | 7.53 | 4.32 | 8.47 | -1.2 |
| COc1cc2ncn(-c3cc(OCc4ccccc4C(F)(F)F)c(C(N)=O)s3)c2cc1OC | 30.1 | 2.39 | 2.9 | 7.46 | 25.5 | 14.3 | 55.5 | 15.2 | 52.8 | -4.21 |
| CS(=O)(=O)CCNCc1ccc(-c2ccc3ncnc(Nc4ccc(OCc5cccc(F)c5)c(C(F)(F)F)c4)c3c2)o1 | 8.1 | 5.38 | 4.64 | 4.62 | 7.1 | 3.92 | 5.23 | 3.56 | 4.74 | -1.09 |
| CCN1CCC(CC(=O)Nc2n[nH]c3nc(-c4cccs4)c(Br)cc23)CC1 | 9.82 | -3.83 | -4.66 | -1.72 | 5.84 | -4.72 | -4.38 | -4.72 | -2.74 | 2.05 |
| [O-][S+]1CCN(Cc2ccc(-c3ccc4ncnc(Nc5ccc(OCc6ccccc6)c(F)c5)c4c3)o2)CC1 | -0.28 | 2.4 | 3.03 | 4.17 | 1.42 | 2.61 | 2.36 | 2.82 | 3.06 | -0.81 |
| CCn1c(-c2nonc2N)nc2c(C#CC(C)(C)O)nc(OC[C@@H](N)c3ccccc3)cc21 | 14.1 | -0.93 | 3.8 | -1.26 | 9.85 | -2.01 | 15.2 | -1.88 | 11.8 | 1.4 |
| CCn1c(-c2nonc2N)nc2cnc(Oc3cccc(NC(=O)c4ccc(OCCN5CCOCC5)cc4)c3)cc21 | 13.2 | 3.5 | 3.8 | 6.17 | 12.5 | 2.14 | 3.43 | 2.3 | 3.84 | -1.24 |
| COC(=O)Nc1nc2cc(Oc3cccc(NC(=O)Nc4cc(C(F)(F)F)ccc4F)c3)ccc2[nH]1 | 4.32 | 0.59 | 0.38 | 1.15 | 3.21 | -1.6 | 0.24 | -1.24 | 0.17 | 0.73 |
| COc1cc(C=NNc2ncnc3c2cnn3-c2ccccc2)ccc1O | 70.6 | 1.68 | 1.06 | 24 | 64.7 | 2.58 | 11.5 | 3.41 | 6.24 | 1.85 |
| CCn1c(-c2nonc2N)nc2cncc(C(=O)N3CCNCC3)c21 | 4.49 | 5.61 | 4.93 | 5.47 | 6.02 | 3.69 | 5.39 | 8.73 | 8.25 | -0.22 |
| CS(=O)(=O)CCNCc1nc(-c2ccc3ncnc(Nc4ccc(F)c(Cl)c4)c3c2)cs1 | 4.84 | 1.19 | 2.66 | 2.93 | 3.2 | 4.8 | 6.35 | 5.67 | 4.59 | 2.56 |
| CCn1c(-c2nonc2N)nc2c(C#CC(C)(C)O)nc(CN3CCCC3)cc21 | 1.37 | 0.73 | -0.46 | 2.4 | 0.35 | -1.15 | 0.25 | -2.44 | -2.27 | -0.36 |
| COc1ccc(-c2coc3ncnc(N)c23)cc1 | 10.2 | 5.34 | 5.29 | 12.5 | 8.75 | 7.11 | 8.23 | 6.08 | 6.94 | -0.2 |

| SMILES | inhibition [1] [%] | inhibition [2] [%] | inhibition [3] [%] | inhibition [4] [%] | inhibition [5] [%] | inhibition [6] [%] | inhibition [7] [%] | inhibition [8] [%] | inhibition [9] [%] | inhibition [10] [%] |
| --- | --- | --- | --- | --- | --- | --- | --- | --- | --- | --- |
| CN(C)c1cc2c(Nc3ccc4nc(Cc5ccccc5)[nH]c4c3)ncnc2cn1 | 9.42 | 6.17 | 5.42 | 8.81 | 9.2 | 4.35 | 3.57 | 4.95 | 2.18 | -1.17 |
| NS(=O)(=O)c1cccc(-c2ccc3c(NC(=O)C4CC4)n[nH]c3c2)c1 | 10 | -1.43 | 2.83 | 1.11 | 8.09 | -3.97 | -4.72 | -3.79 | -2.35 | 0 |
| COc1ccc(-c2ccncc2)cc1C(N)=O | 11.4 | 4.89 | 4.05 | 6.61 | 8.92 | 3.27 | 7.82 | 4.87 | 6.68 | -1.91 |
| COc1ccc(-c2nn3ncccc3c2-c2ccnc(Nc3ccc(Cl)c(C(F)(F)F)c3)n2)cc1 | 14.7 | 2.33 | 1.56 | 3.94 | 10.2 | 1.84 | 5.36 | 2.73 | 6.97 | 0.59 |
| CC1=C(C(=O)Nc2ccc3[nH]ncc3c2)C(c2ccc(F)cc2)NC(=O)N1 (stereo not given) | 11.1 | 2.25 | 5.95 | 7.37 | 13 | 1.11 | 5.91 | 1.29 | 6.58 | 0.66 |
| CCCN1CCC=C(c2ccc(Nc3nc(Nc4ccccc4C(N)=O)c4cc[nH]c4n3)c(C)c2)C1 | 65.3 | 7.02 | 28.7 | 14.8 | 55.2 | 9.53 | 42.5 | 5.37 | 21.2 | -2.63 |
| O=C1NC(=O)C(N2CCc3ccccc32)=C1c1ccc(Cl)cc1 | 9.97 | 5.02 | 5.22 | 5.14 | 10.3 | 6.36 | 7.67 | 6.26 | 7.91 | -1.31 |
| COc1cc2ncn(-c3cc(OCc4ccccc4Cl)c(C(N)=O)s3)c2cc1OC | 56.6 | 2.14 | 2.16 | 10.9 | 51 | 7.11 | 46.2 | 6.18 | 42.4 | 0.45 |
| Cc1cc(O)cc(C)c1/C=C/c1cncc(-c2nn[nH]n2)c1 | 25.3 | 6.51 | 5.24 | 9.23 | 21.7 | 3.48 | 9.22 | 4.45 | 10.7 | -1.84 |
| NC(=O)c1cccc(Nc2nccc(Nc3cccc4[nH]ncc34)n2)c1 | 39.2 | -4 | 0.69 | 0.64 | 29 | -3.17 | 13.3 | -4.57 | 6.87 | -0.32 |
| CC1=C(C(=O)Nc2ccc3[nH]ncc3c2)C(c2ccc(Cl)c(Cl)c2)CC(=O)N1 (stereo not given) | 3.96 | 4.74 | 30.5 | 1.68 | 1.98 | 1.25 | 4.28 | 1.27 | 2.63 | -1.2 |
| CC(C)=Cc1cccc2c1/C(=N/Nc1ccc(S(N)(=O)=O)cc1)C(=O)N2 | 31.3 | 0.02 | 2.23 | 3.63 | 25.1 | 66.6 | 84.5 | 52.6 | 82.4 | 4.55 |
| Cc1cccc(-c2n[nH]cc2-c2ccc3ncccc3n2)n1 | 30.9 | 1.75 | 1.88 | 4.05 | 19.5 | -0.22 | 0.4 | -0.46 | 0.93 | -1.15 |
| COc1cc2c(cc1Nc1nc(N3CCc4ccccc43)c3cc[nH]c3n1)N(C(=O)CN(C)C)CC2 | 2.27 | 1.49 | 2.14 | 3.79 | -0.01 | 5.66 | 6.86 | 6.28 | 5.22 | -0.61 |
| CCc1cccc(NC(=O)Nc2ccc(Oc3ccc4nc(NC(=O)OC)[nH]c4c3)cc2)c1 | 3.37 | 1.28 | 1.44 | 3.46 | 3.01 | 3.69 | 8.88 | 5.1 | 4.89 | 2.48 |
| Nc1ncnc2occ(-c3ccc(NC(=O)Nc4cc(C(F)(F)F)cc(C(F)(F)F)c4)cc3)c12 | 5.19 | 0.93 | 3.12 | 5.87 | -1.47 | 3.59 | 6.92 | 4.8 | 5.55 | -0.71 |
| COc1cc2ncn(-c3cc(O[C@@H](C)c4ccccc4Cl)c(C(N)=O)s3)c2cc1OC | 32 | 4.3 | 3.99 | 9.25 | 28.5 | 8.63 | 40.3 | 11.8 | 34.8 | -3.61 |
